Test results taken from the supplement of paper PMC10515830.
Structures can show the parent of a compound that is named as a salt.

How the values were obtained:
Settings in all cases: 10 µM; exposure time 6 h
[1] = test system: Danio rerio larvae (5 dpf); experiment: difference in excitability vs DMSO (percentage points); higher = more excitable than DMSO
Outline: (§1)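 In 96-well plates, 48 wild-type zebrafish larvae aged 5 dpf per compound received 100 µL egg water with library compound at 10 µM final for 6 h. Three hours into this, a 3-h programme of moving lines and 100 ms, 400Hz tones ran at 28.5 ℃ while plates were photographed every 6 s. Z-LaP Tracker scored the behaviours, and each is given as the compound mean minus the vehicle control mean in percentage points.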

[2] = test system: Danio rerio larvae (5 dpf); experiment: difference in startle response vs DMSO (percentage points); higher = stronger startle than DMSO
Outline: as §1

[3] = test system: Danio rerio larvae (5 dpf); experiment: difference in activity during first hour vs DMSO (percentage points); higher = more activity than DMSO
Outline: as §1

[4] = test system: Danio rerio larvae (5 dpf); experiment: difference in habituation to acoustic stimuli vs DMSO (percentage points); higher = more habituation than DMSO
Outline: as §1

[5] = test system: Danio rerio larvae (5 dpf); experiment: difference in combined optomotor response to red, green and blue moving lines vs DMSO (percentage points); higher = stronger optomotor response than DMSO
Outline: as §1

| SMILES | difference in excitability [1] | difference in startle response [2] | difference in activity during first hour [3] | difference in habituation to acoustic stimuli [4] | difference [5] |
| --- | --- | --- | --- | --- | --- |
| CN(C)C(=O)Oc1cccc([N+](C)(C)C)c1 [Neostigmine (methyl sulfate)] | -10.3 | 0.754 | 11.2 | 5.23 | 17 |
| CN1C[C@H](C(=O)N[C@]2(C)O[C@@]3(O)[C@@H]4CCCN4C(=O)[C@H](Cc4ccccc4)N3C2=O)C[C@@H]2c3cccc4[nH]cc(c34)C[C@H]21 [Dihydroergotamine (mesylate)] | 16.4 | 11.9 | -6.95 | -1.86 | 2.36 |
| O=P1(NCCCl)OCCCN1CCCl (stereo not given) [Ifosfamide] | 10 | -6.24 | -5.39 | 2.26 | 2.77 |
| CC(C)C[C@H]1C(=O)N2CCC[C@H]2[C@]2(O)O[C@](NC(=O)[C@@H]3C[C@@H]4c5cccc6[nH]cc(c56)C[C@H]4N(C)C3)(C(C)C)C(=O)N12.CC(C)[C@@]1(NC(=O)[C@@H]2C[C@@H]3c4cccc5[nH]cc(c45)C[C@H]3N(C)C2)O[C@@]2(O)[C@@H]3CCCN3C(=O)[C@H](Cc3ccccc3)N2C1=O.CC(C)[C@H]1C(=O)N2CCC[C@H]2[C@]2(O)O[C@](NC(=O)[C@@H]3C[C@@H]4c5cccc6[nH]cc(c56)C[C@H]4N(C)C3)(C(C)C)C(=O)N12.CCC(C)[C@H]1C(=O)N2CCC[C@H]2[C@]2(O)O[C@](NC(=O)[C@@H]3C[C@@H]4c5cccc6[nH]cc(c56)C[C@H]4N(C)C3)(C(C)C)C(=O)N12 [Ergoloid (mesylates)] | 8.62 | 4.7 | -1.3 | 2.76 | -3.42 |
| C[C@H](N)[C@H](O)c1ccc(O)c(O)c1 [Levonordefrin] | 2.43 | -2.28 | 3.36 | -5.57 | -0.226 |
| C[N@+]1(CC2CC2)CC[C@]23c4c5ccc(O)c4O[C@H]2C(=O)CC[C@@]3(O)[C@H]1C5 [Methylnaltrexone (bromide)] | 3.91 | -0.955 | 8.76 | 7.78 | -7.48 |
| C#CCN(C)[C@H](C)Cc1ccccc1 [R-(-)-Deprenyl (hydrochloride)] | -5.66 | -0.482 | -5.84 | 6.14 | 1.17 |
| Cn1c(CCCC(=O)O)nc2cc(N(CCCl)CCCl)ccc21 [Bendamustine (hydrochloride)] | 1.71 | -1.73 | 2 | -3.41 | -1.37 |
| C[N+]1(C)CCCC(OC(=O)C(O)(c2ccccc2)c2ccccc2)C1 (stereo not given) [Mepenzolate (bromide)] | 0.196 | -4.42 | 2.16 | -0.492 | -1.25 |
| C=CCN1CC[C@]23c4c5ccc(O)c4O[C@H]2C(=O)CC[C@@]3(O)[C@H]1C5 [Naloxone (hydrochloride)] | 12.1 | -4.15 | 1.81 | 1.98 | 9.16 |
| CN1[C@@H]2C[C@@H](OC(=O)[C@H](CO)c3ccccc3)C[C@H]1[C@@H]1O[C@@H]12 [Scopolamine (hydrobromide)] | 4.44 | 2.53 | -2.69 | -4.87 | 2.89 |
| Cc1cccc([C@H](C)c2c[nH]cn2)c1C [Dexmedetomidine (hydrochloride)] | 3.34 | 6.43 | -24.1 | -7.14 | -16.9 |
| ClC1C(Cl)C(Cl)C(Cl)C(Cl)C1Cl (stereo not given) [γ-Lindane] | 7.5 | 11.9 | 1.64 | -7.56 | -16.7 |
| O=P1(N(CCCl)CCCl)NCCCO1 (stereo not given) [Cyclophosphamide (hydrate)] | -1.55 | -0.479 | 2.35 | -0.439 | 2.91 |
| O=C(O[C@H]1C[C@H]2CC[C@@H](C1)[N+]21CCCC1)C(O)(c1ccccc1)c1ccccc1 [Trospium (chloride)] | -11.2 | -0.27 | 1.73 | -0.832 | -4.92 |
| COc1ccc(C(CN(C)C)C2(O)CCCCC2)cc1 (stereo not given) [Venlafaxine (hydrochloride)] | 16.6 | -10.3 | -21.1 | -5.65 | -7.48 |
| COc1cc([C@@H]2c3cc4c(cc3[C@H](O)[C@H]3COC(=O)[C@H]23)OCO4)cc(OC)c1OC [Podophyllotoxin] | 12.7 | -7.15 | -1.85 | 2.01 | 7.28 |
| N.N.[Cl][Pt][Cl] [Cisplatin] | -2.35 | -10 | -16.8 | -5.63 | -0.233 |
| CC1=C[C@]23C(=O)[C@@H](C=C(CO)[C@@H](O)[C@]2(O)[C@H]1O)[C@H]1[C@@H](C[C@H]3C)C1(C)C [Ingenol] | 8.75 | 2.54 | -2.63 | 4.35 | -0.622 |
| CCOC(=O)c1cncn1[C@H](C)c1ccccc1 [Etomidate] | -7.08 | 15.9 | -22.2 | -6.98 | -19.2 |
| CN1[C@@H]2CC[C@H]1C[C@@H](OC(=O)C(CO)c1ccccc1)C2 (stereo not given in full) [Atropine] | -7.7 | -5.16 | -10.3 | -0.323 | -1.56 |
| COc1cc2c(c(OC)c1OC)-c1ccc(OC)c(=O)cc1[C@@H](NC(C)=O)CC2 [Colchicine] | -4.48 | -0.112 | 1.93 | 2.9 | 4.29 |

| SMILES | difference in excitability [1] | difference in startle response [2] | difference in activity during first hour [3] | difference in habituation to acoustic stimuli [4] | difference [5] |
| --- | --- | --- | --- | --- | --- |
| CC[C@@H](C(N)=O)N1CCCC1=O [Levetiracetam] | 1.51 | 0.691 | 2.97 | 4.14 | 4.89 |
| O=c1[nH]c2ccccc2n1C1CCN(CCCC(c2ccc(F)cc2)c2ccc(F)cc2)CC1 [Pimozide] | -5.57 | 7.75 | -5.44 | -11 | -13.5 |
| CCN(C(C)=O)c1cccc(-c2ccnc3c(C#N)cnn23)c1 [Zaleplon] | -3.98 | -8.07 | 5.81 | -1.42 | -10.8 |
| O=[N+]([O-])O[C@H]1CO[C@H]2[C@@H]1OC[C@H]2O[N+](=O)[O-] [Isosorbide Dinitrate] | 5.95 | 10.4 | 2.6 | 1.13 | 5 |
| NCC(CC(=O)O)c1ccc(Cl)cc1 (racemic) [(±)-Baclofen] | -0.88 | 5.35 | 13.9 | -0.192 | 6.84 |
| CCN(C)C(=O)Oc1cccc([C@H](C)N(C)C)c1 [Rivastigmine (tartrate)] | 0.964 | 4.99 | -2.5 | -3.03 | 5.01 |
| CC(NC(C)(C)C)C(=O)c1cccc(Cl)c1 (stereo not given) [Bupropion (hydrochloride)] | -1.99 | -4.01 | -3.52 | 2.84 | -2.98 |
| CCOC(=O)CC(SP(=S)(OC)OC)C(=O)OCC (stereo not given) [Malathion] | 21.4 | 5.73 | -5.37 | 1.62 | 14.9 |
| C=CCN1CC[C@]23c4c5ccc(O)c4O[C@H]2[C@@H](OCCOCCOCCOCCOCCOCCOCCOC)CC[C@@]3(O)[C@H]1C5 [Naloxegol (oxalate)] | 3.05 | 1.93 | 7.65 | 5.19 | -4.82 |
| O=C(O[C@H]1C[N+]2(CCCOc3ccccc3)CCC1CC2)C(O)(c1cccs1)c1cccs1 [Aclidinium (bromide)] | -0.582 | -8.56 | -5.04 | -1.38 | -3.58 |
| CC(N)Cc1ccc(O)cc1 (stereo not given) [4-hydroxy Amphetamine (hydrochloride)] | 2.21 | -1.49 | 5.37 | 0.612 | -2.78 |
| Nc1ncnc2c1ncn2CCOCP(=O)(O)O [Adefovir] | -0.414 | 3.47 | 19.5 | -0.786 | 6.79 |
| CC(O)(CS(=O)(=O)c1ccc(F)cc1)C(=O)Nc1ccc(C#N)c(C(F)(F)F)c1 (stereo not given) [Bicalutamide] | -0.599 | 4.36 | 0.23 | 6.4 | 9.87 |
| C=CCN1C[C@H](C(=O)N(CCCN(C)C)C(=O)NCC)C[C@@H]2c3cccc4[nH]cc(c34)C[C@H]21 [Cabergoline] | 13.2 | -8.8 | -4.41 | 5.57 | -3.78 |
| CC(C)C[C@H]1C(=O)N2CCC[C@H]2[C@]2(O)O[C@](NC(=O)[C@@H]3C=C4c5cccc6[nH]c(Br)c(c56)C[C@H]4N(C)C3)(C(C)C)C(=O)N12 [Bromocriptine (mesylate)] | 22.1 | -1.2 | 30.9 | -9.36 | -3.6 |
| Nc1ccncc1 [4-Aminopyridine] | 5.12 | 6.44 | 9.5 | -2.32 | 10.7 |
| N[C@@H](Cc1ccc(N(CCCl)CCCl)cc1)C(=O)O [Melphalan] | 10.9 | 1.5 | -4.46 | -1.58 | 7.41 |
| O=C(O)CCCc1ccc(N(CCCl)CCCl)cc1 [Chlorambucil] | 12.6 | 1.74 | 5.75 | -1.6 | -10.5 |
| CC(=O)O[C@H]1C[C@@H]2CC[C@@H]3[C@H](CC[C@@]4(C)[C@H]3C[C@H]([N+]3(C)CCCCC3)[C@@H]4OC(C)=O)[C@@]2(C)C[C@@H]1[N+]1(C)CCCCC1 [Pancuronium (bromide hydrate)] | 15.9 | 4.02 | -3.48 | -0.432 | 5.41 |
| CC(C)N(CCC(C(N)=O)(c1ccccc1)c1ccccn1)C(C)C (stereo not given) [Disopyramide] | 5.49 | -1.52 | 13.6 | 4.14 | 9.12 |
| CN(C)C(=O)Oc1ccc[n+](C)c1 [Pyridostigmine (bromide)] | -1.66 | -2.73 | -1.82 | 4.7 | 2.09 |
